From PubChem
VACV Venus inh – inhibitors of vaccinia virus (Venus reporter); Vaccinia virus Venus reporter expression, fluorescence; Potency, µM (highest dose often 36.5 µM), hits mostly inhibitors; hit rate 0.46% among 330,000; AID 720580; calls by dose curve; tested in A549 cells; also: nearly all actives have a fitted effect of over 30% in size
HCMV antiviral – blocks human cytomegalovirus replication; activity change, negative = inhibition, % at 57.5 µM; HFF cells, HCMV-luciferase reporter, 72 h; stronger effect = lower value; hit rate 4.5% among 410,000; in the data active = activity change below about -60%; inconclusive = no clear call, values can overlap the other calls; inactive = above about -39%
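Two compound doses tested in HFFs infected with HCMV-luciferase, MOI 1 PFU/cell, 72 h at 37C. Lysate luminescence read with OneGlo; data normalized against buffer-only and 10uM Salinomycin inhibitor controls.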
FMDV antiviral – foot and mouth disease virus antiviral activity | FMDV antiviral cell-based qHTS | hit rate 1.2% among 410,000 | Potency, µM (highest dose often 57.9 µM), most hits filed as inhibitors; calls by dose curve; tested in HEK293T cells; also: read-out not given here; nearly all actives have a fitted effect of over 45% in size
MARV entry inh – blocks Marburg virus binding to or entry into cells | hit rate 1.8% among 300,000 | AID 540276 | Potency, µM (titrated, usually from 37.8 µM), usual class: inhibitors | Marburg virus pseudotyped entry inhibition, cell reporter; calls by dose curve; tested in HEK293 cells
VACV mCherry inh – vaccinia inhibition (mCherry reporter); Vaccinia virus mCherry reporter infection, fluorescence; hit rate 0.63% among 310,000; Potency, µM (highest dose often 36.5 µM), actives largely listed as inhibitors; AID 720579; calls by dose curve; tested in A549 cells; also: nearly all actives have a fitted effect of over 35% in size
LASV entry inh – Lassa virus entry inhibition. Lassa virus pseudotype entry inhibition, cell reporter. Potency, µM (highest dose often 37.9 µM), usual class: inhibitors. hit rate 1.2% among 300,000; calls by dose curve; tested in HEK293 cells; also: nearly all actives have a fitted effect of over 50% in size
A number is an active result; – = inactive; ? = inconclusive; · = not tested or not shown; [ ] = dose if it differs, or a comment. Only some compounds are listed: those with a hit (about 6.5% of all), similar ones and a draw of the others.

SMILES	VACV Venus inh	HCMV antiviral	FMDV antiviral	MARV entry inh	VACV mCherry inh	LASV entry inh
Cc1ccc(C(=O)c2c3ccc([N+](=O)[O-])cc3[n+]([O-])n2CCCN)cc1	14µM	–	–	·	?	·
CC(C)Oc1cccc(C(=O)Nc2ccc(Br)cc2F)c1	?	–	–	?	–	2µM
CCc1cccc(NC(=O)Cn2c(=O)n(CC(=O)NCCc3ccccc3)c(=O)c3ccccc32)c1	?	–	–	–	?	?
O=C(C1CCN(S(=O)(=O)c2cccc3nonc23)CC1)N1CCN(c2cccc(Cl)c2)CC1	–	–	–	·	–	?
COc1ccc(-c2nc3cnc(Nc4ccc(F)c(Cl)c4)cc3n2C)cc1OC	·	–	·	·	·	·
Cc1cccc2cc(C#N)c(NCCCNS(=O)(=O)c3ccc(Cl)cc3)nc12	·	-67	?	·	·	·
CC(=O)Nc1ccc(NC(=O)c2ccccc2CCc2ccccc2)cc1	–	?	–	?	–	10µM
CC[C@@H](C)[C@H]1O[C@]2(CC[C@H]1C)C[C@@H]1C[C@@H](CC=C(C)[C@@H](O[C@H]3C[C@H](OC)[C@@H](O[C@H]4C[C@H](OC)[C@@H](O)[C@H](C)O4)[C@H](C)O3)[C@@H](C)C=CC=C3CO[C@@H]4[C@H](O)C(C)=C[C@@H](C(=O)O1)[C@]34O)O2	·	·	·	10.3µM	·	2.59µM
CCOC(=O)[C@]12Cc3cc(C)ccc3[C@H]1N(Cc1ccccc1)C(=O)c1cc(OC)ccc12	?	–	?	·	–	·
COc1ccc2cc(CN(Cc3cccs3)Cc3nnnn3Cc3ccccc3)c(=O)[nH]c2c1	·	-99	–	–	·	?
COc1cccc(-c2nnc(NC(=O)c3ccc4ncsc4c3)o2)c1	–	–	–	10µM	–	–
Cc1ccc(N=C2NC(=O)/C(=C/c3cccn3C)S2)cc1C	–	?	–	?	–	?
O=S(=O)(Cc1nnnn1-c1ccc(Br)cc1)c1ccccc1	–	–	–	·	–	·
CC(C)COCc1ccc(O)c2ncccc12	?	?	–	?	10µM	?
CCc1nc(C)cn1S(=O)(=O)c1cc(C)c(OC)cc1C	–	–	–	·	–	·
O=C(NN=Cc1ccc(N(CCCl)CCCl)cc1)c1cccnc1	–	–	–	5.6µM	–	?
CC(O)(c1ccc(F)c(F)c1)c1nc(-c2ccncc2)cs1 (stereo unspecified)	–	–	–	·	–	·
CC(C)Cn1c(N)c(C(=O)COC(=O)CC23CC4CC(CC(C4)C2)C3)c(=O)n(C)c1=O	?	-67	13µM	8.9µM	·	1.8µM
NC(c1csc(Nc2ccc(C(F)(F)F)cn2)n1)C1CCCCC1 (stereo unspecified)	?	-102.0	–	·	?	·
Cc1ccccc1N1CC(c2nc3ccccc3n2CCC2CCCCC2)CC1=O (stereo unspecified)	?	?	?	–	–	–
O=C(Nc1cccc(S(=O)(=O)N2CCCC2)c1)c1ccc2c(=O)n3c(nc2c1)CCCCC3	?	-66.4	12.6µM	?	?	20.6µM
Cc1cccn2c(=O)c3cc(C(=O)NCCN4CCOCC4)c(=N)n(CCc4ccccc4)c3nc12	–	-84.7	–	?	–	–
Cc1ccc(OCCCN2CCC(C(O)(c3ccccc3)c3ccccc3)CC2)cc1	?	–	–	·	?	·
COc1cccc(-n2c(-c3ccccc3F)nc3c(cnn3-c3ccc(C)cc3)c2=O)c1	–	–	–	–	–	?
CCC(C)C(=O)N1CCc2cc(-c3csc(N)n3)ccc21 (stereo unspecified)	?	–	–	?	?	–
SMILES	VACV Venus inh	HCMV antiviral	FMDV antiviral	MARV entry inh	VACV mCherry inh	LASV entry inh
OC[C@@H]1CN(Cc2ccc(-c3ccccc3)cc2)C[C@H](n2cnc3c(NCc4ccco4)ncnc32)O1	–	-89.6	31.6µM	·	–	·
CCOC(=O)N1CCN(C(=O)CSc2nc3ccccc3c(=O)n2-c2ccccc2)CC1	–	–	?	–	·	8.91µM
COc1ccccc1C(=O)O/N=C(\N)c1ccccc1Cl	·	–	–	?	·	?
Cc1nn(Cc2ccccc2)c(C)c1NC(=O)c1noc2c1CCc1ccccc1-2	?	·	?	–	?	·
Cc1ccc(C)c(Nc2nn3c(=O)c4ccc(C(=O)NCc5cccs5)cc4nc3s2)c1	?	-99	–	·	?	?
O=C(CSc1nc2ncccc2[nH]1)c1ccc(F)cc1	–	–	–	–	·	–
COc1ccc(-c2cn[nH]c2-c2ccc(O)cc2O)cc1	·	-88	?	·	·	·
Cc1cccc(Sc2c([N+](=O)[O-])ncn2C)n1	·	–	–	–	·	–
O=C(NCc1cccnc1)/C(=C\c1ccc(-c2ccc(Br)cc2)o1)S(=O)(=O)c1ccccc1	10µM	-102.6	3.16µM	?	?	12.6µM
O=C1CCCc2cc(S(=O)(=O)NCC3CCC(C(=O)Nc4ccc(Cl)cc4)CC3)ccc2N1 (stereo unspecified)	–	–	–	·	–	?
Cc1cc(C)cc(N2CCn3c2nc2c3c(=O)n(Cc3c(F)cccc3Cl)c(=O)n2C)c1	–	–	–	·	–	–
O=C(COC(=O)/C=C/C(=O)OCC(=O)NC12CC3CC(CC(C3)C1)C2)NC12CC3CC(CC(C3)C1)C2	–	–	?	8.9µM	–	–
COc1ccccc1NS(=O)(=O)c1cccc(NC(=O)c2cncc(Br)c2)c1	–	?	–	3.5µM	–	?
CCc1ccc2occ(CC(=O)Nc3ccc(OC)c(Cl)c3)c2c1	–	–	–	?	–	–
CCCC[C@@H](CNC)NC[C@H](Cc1ccc(O)cc1)NCCc1ccc(OCC)cc1	13µM	-85	–	·	?	·
CCc1cccc(N(C)C(N)=Nc2cccc3ccccc23)c1	–	–	–	11µM	–	13µM
O=C(O)C1CCN(S(=O)(=O)c2ccc3[nH]ccc3c2)CC1	–	–	–	·	–	·
CC(=O)c1cccc(-c2cnc3ccc(-c4cccc(Oc5ccccc5)c4)nn23)c1	·	–	·	·	·	·
CCc1ccc(C(=O)Nc2ccc(OC)c(S(=O)(=O)N3CCOCC3)c2)cc1	–	-89	?	–	–	–
COc1cc2ncc3c(-c4ccccc4)nn(CC(=O)NC4CCCCC4)c3c2cc1OC	–	–	–	·	–	–
C[N+]1(CC(=O)NNc2c3ccccc3nc3ccccc23)CCOCC1	·	-96	·	·	·	·
CCO[C@H]1OC(C(=O)O)=C[C@@H](c2ccc3c(c2)OCO3)[C@@H]1CCCO	–	-101	–	·	–	·
Cc1ccc2nc(N(CCCN(C)C)C(=O)c3ccc(S(=O)(=O)N(C)C)cc3)sc2c1	–	–	–	?	–	–
Cc1ccc(Cl)cc1N1CCN(C(c2ccc(F)cc2)c2nnc(-c3ccccc3)o2)CC1 (stereo unspecified)	–	–	–	?	–	–
Cc1ccc(NS(=O)(=O)c2cnc(N)nc2)c(C)c1	–	–	–	·	–	–
CSc1ncc(C(=O)N2CCN(c3cc(C)ccc3C)CC2)c(C)n1	–	–	–	·	–	–
C=C(c1ccc(O)cc1)c1ccc(O)cc1	–	–	?	–	·	1µM
COc1ccc(CNC(=O)CCc2c(C)nc3cc(-c4ccc(OC)cc4OC)nn3c2C)cc1	–	–	–	–	–	–
Cc1cc[n+](C(C)C(=O)c2ccc(-c3ccccc3)cc2)cc1 (stereo unspecified)	–	-102	?	?	–	10µM
